The list is not random: actives were taken first. Their share in the collection is about 2.6%.
Cruzain Triton = qHTS Assay for Promiscuous and Specific Inhibitors of Cruzain (with detergent); hit rate 0.43% among 200,000; Cruzipain (Trypanosoma cruzi), P25779; Potency, µM, without a hit: max response, negative = inhibition, hits mostly inhibitors; purified cruzain, Z-FR-AMC fluorescence, 0.01% Triton; AID 1478, 2009;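 further: plate controls were neutral wells for no effect and buffer without enzyme for full effect; nearly all actives have a fitted effect of over 40% in size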
Target sequence (P25779 123-467 limits assumed): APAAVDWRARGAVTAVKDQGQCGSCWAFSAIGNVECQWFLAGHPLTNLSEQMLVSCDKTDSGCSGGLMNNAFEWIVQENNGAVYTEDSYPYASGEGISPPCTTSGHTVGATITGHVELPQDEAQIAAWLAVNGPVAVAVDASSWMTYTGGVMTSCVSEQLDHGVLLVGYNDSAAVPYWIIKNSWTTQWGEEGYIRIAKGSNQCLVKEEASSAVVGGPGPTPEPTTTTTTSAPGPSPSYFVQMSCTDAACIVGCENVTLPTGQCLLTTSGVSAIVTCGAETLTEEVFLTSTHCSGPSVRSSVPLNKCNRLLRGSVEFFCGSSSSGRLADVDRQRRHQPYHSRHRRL
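Detergent-containing run (0.01% Triton X-100) in acetate buffer pH 5.5 with 5 mM DTT: enzyme at 1.5 nM final, 15 min compound preincubation at room temperature, then 2 uM Z-FR-AMC substrate. Activity taken as 60 s fluorescence increase at 360/450 nm.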
Cruzain inh noDet = qHTS Assay for Promiscuous and Specific Inhibitors of Cruzain (without detergent) | Cruzipain (Trypanosoma cruzi), P25779 | purified cruzain, Z-FR-AMC fluorescence, no detergent | Potency, µM, without a hit: max response, negative = inhibition, hits mostly inhibitors | hit rate 2.3% among 200,000;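 further: plate controls were enzyme without inhibitor for no effect and buffer without enzyme for full effect; nearly all actives have a fitted effect of over 40% in size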
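Detergent-free condition (0.00005% Triton X-100) in acetate buffer pH 5.5 with DTT. 1.5 nM enzyme and compound were pre-mixed 15 min, then 2 uM Z-FR-AMC substrate added; reaction progress from fluorescence change between first and third reads (60 s).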
* = called active by the depositor; u = inconclusive; ! = repeats disagree. The call rests on the fitted dose curve; in most records, active means well fitted curve in the direction sought with a large enough effect; inconclusive means small, poorly fitted or top-dose-only effect, or another doubt; inactive means no such curve, though single readings can be large; an effect the other way counts as inactive or inconclusive. Potency means the concentration at half of the fitted maximal effect.

SMILES	Cruzain Triton	Cruzain inh noDet
CCN(CC)C(=O)N1CCn2c(nc3ccccc32)C1	-1%	-1%
O=C(NC1CCCCC1)c1ccc2c(c1)N(Cc1cccc(Cl)c1)C(=O)c1ccccc1S2=O (stereo not given)	-5%	-11%
O=C(OCc1cc(=O)n2nc(-c3cccs3)sc2n1)c1ccccc1	-5%	-7%
Cc1c2cnn(-c3ccccc3)c(=O)c2c(C)n1CC(=O)NCCc1ccc(Cl)cc1	-4%	12%
CCOc1ccc(-c2nnc(SCC(=O)Nc3cc(F)ccc3F)o2)cc1	-7%	10µM*
COc1ccc(-c2nc(-c3ccccc3)c(-c3cc([N+](=O)[O-])ccc3C)[nH]2)cc1O	-4%	7%
Cc1cccc(C)c1NC(=O)COC(=O)c1ccc(N2CCCC2)c([N+](=O)[O-])c1	-2%	10µM*
COc1cccc(NC(=O)CSc2nc3n[nH]c(C)c3c(=N)n2-c2cccc(OC)c2)c1	0%	u
CC1CCN(c2ccc(/C=N\Nc3nncn3N)cc2[N+](=O)[O-])CC1	-9%	25µM*
Cc1ccc(NC(=O)Nc2nnc(CSCCOc3ccc(Cl)cc3)s2)cc1	0%	7.9µM*
Cn1nnnc1SCCCNCc1ccc(-c2ccc(Br)cc2)o1	-5%	0%
CCOC(=O)C1=C(CSc2nc(-c3ccccc3)ccc2C#N)OC(N)=C(C#N)C1c1cccnc1 (stereo not given)	-5%	u
Cc1ccc(NC(=S)N2CCCC(c3nc4ccc(C)cc4[nH]3)C2)c(C)c1 (stereo not given)	u	-26%
CCC(Sc1nc2ccccc2c2nc(CCc3c(C)n[nH]c3C)nn12)C(=O)Nc1ccccc1F (stereo not given)	3%	u
O=C(C(Cc1ccccc1)N1C(=O)C2C3C=CC(C3)C2C1=O)N1CCCCCC1 (stereo not given)	-1%	16%
CCSc1nnc(NC(=O)COc2cccc3ccccc23)s1	-8%	13µM*
COc1cc(NC(=O)c2nnn(CC(=O)Nc3ccccc3)c2N)cc(OC)c1	1%	-20%
O=C(NC(=S)NCc1ccc(-c2nc3ccccc3s2)cc1)c1ccco1	-3%	u
COCCn1c(=O)c(-c2ccc(F)cc2)nc2cnc(Oc3cccc(Cl)c3)nc21	0%	-11%
O=C(NCCc1nc2ccccc2[nH]1)c1ccc(Cl)c([N+](=O)[O-])c1	1.3µM*	2µM*
Cc1cccc(NC(=O)Nc2nnc(N(C)Cc3ccccc3)s2)c1	-8%	5%
COc1ccc(Cl)cc1NC(=O)CN1c2ccccc2S(=O)(=O)c2ccccc21	-9%	20µM*
O=C(CSc1ncc(-c2ccccc2)[nH]1)Nc1cccc(C(F)(F)F)c1	-13%	17%
CC(=O)N1CCN(c2ccccc2NC(=O)c2cc(Br)ccc2Cl)CC1	-2%	3%
CCN1CCc2c(sc(NC(=S)NC(=O)c3ccccc3)c2C#N)C1	0%	-11%
SMILES	Cruzain Triton	Cruzain inh noDet
C[C@@H](/C=C\c1cccc(Oc2ccc(F)cc2)c1)N(O)C(N)=O	-10%	u
COc1cc(NC(=O)COc2ccc(Cl)cc2)ccc1-c1cc2ccccc2oc1=O	0%	5µM*
Cc1ccc(NC(=O)Cn2nc(-c3ccccc3)nc(Cc3ccccc3)c2=O)cc1	1%	-12%
CC(=O)NCCC(=O)Nc1nc(-c2cccs2)c(-c2cccs2)s1	-6%	u
CCOc1ccc(C(=O)CSc2nnc(N)s2)cc1	-6%	25µM*
CCC12CN3CC(CC)(CN(C1)C3c1cccc(OC)c1O)C2=O (stereo not given)	0%	-2%
CCCn1nc([N+](=O)[O-])c(C(C#N)c2nc3ccccc3o2)c(Cl)c1=O (stereo not given)	-24%	1%
Cc1cc2oc(C(=O)Nc3sc4c(c3C(=O)NCc3ccco3)CCC4)cc(=O)c2cc1C	-2%	-10%
Nc1cccc(C(F)(F)F)c1	2%	-1%
C=C[C@@H]1CN2CC[C@H]1CC2[C@H](O)c1ccnc2ccccc12 (stereo not given in full)	4%	-3%
Cc1cc2nc(-c3cccc(NC(=O)CSc4ccc(Cl)cc4)c3)oc2cc1C	0%	-4%
O=C(Nc1ccc(O)c(-c2nc3ccccc3o2)c1)C1(c2ccc(Cl)cc2)CCCC1	7%	5µM*
Cc1ccc(C(=O)NCC(=O)OC(C)C(=O)NCCC2=CCCCC2)cc1C (stereo not given)	22µM*	u
COc1ccc(-c2cc(-c3ccccc3)nc(SCC(=O)Nc3ncc(C)s3)c2C#N)cc1	-5%	7.9µM*
Brc1csc(CN2CCc3nc(Nc4ccccc4)ncc3C2)c1	-9%	u
O=C(Nc1ccccc1)C1CCCCC1	2%	7%
O=c1[nH]c(=O)n(CCc2ccc(F)cc2)c(O)c1C=NCc1ccc2c(c1)OCO2	13µM*	u
COc1ncc2nc(-c3ccc(F)cc3)c(=O)n(Cc3ccc(F)cc3)c2n1	-4%	4%
CC(C)CCNC(=O)c1ccc2c(c1)N(Cc1cccc(Cl)c1)C(=O)c1ccccc1S2	1%	u
O=C(Nc1c(C(=O)Nc2ccc(F)cc2)oc2ccccc12)c1cc2ccccc2o1	-2%	13µM*
O=C(NCc1ccc(F)cc1)c1ccc(CSCc2cccc(Cl)c2)o1	-4%	-6%
O=C(COc1ccc(Cl)cc1)NCC(c1ccco1)S(=O)(=O)c1ccc(F)cc1 (stereo not given)	-6%	11%
O=C(O)c1cc(O)c2c(c1)[C@H]([C@H]1c3cc(C(=O)O)cc(O)c3C(=O)c3c(O[C@@H]4OC(CO)C(O)C(O)C4O)cccc31)c1cccc(O[C@@H]3OC(CO)C(O)C(O)C3O)c1C2=O (stereo not given in full)	16µM*	u
Cc1ccc(Nc2sc(C(=O)c3ccccc3)c(N)c2S(=O)(=O)c2ccccc2)c(C)c1	-4%	10µM*
CCCCOC(=O)c1ccc(Nc2nc3ccc(C)cc3n3cnnc23)cc1	1%	-5%
SMILES	Cruzain Triton	Cruzain inh noDet
O=C(Nc1ccc(N2CCN(CCOc3ccc(Cl)cc3)CC2)c(C(=O)O)c1)c1ccc(F)cc1	3%	u
Cc1cccc(NC(=O)c2cc3c([nH]c4ccccc43)c(C)n2)c1C	0%	u
COc1cccc(-c2cc3nc(-c4ccccc4)cc(N4CCC5(CC4)OCCO5)n3n2)c1	28µM*	-14%
CCOc1cccc(CC(=O)Nc2ccc3nc(N4CCCCC4)cc(C)c3c2)c1OCC	2%	-4%
Cc1ccc(CNC(=O)c2cc3c(=O)n(Cc4ccco4)ccc3nc2C)cc1	-7%	u
COc1cccc(CNC(=O)Cc2ccc(NC(=O)N3CCCCc4ccccc43)cc2)c1OC	-3%	12%
O=C(NCc1cccnc1)c1nn(-c2ccc(F)cc2)nc1CO	-3%	-13%
COc1ncc2nc(-c3ccc(F)cc3)c(=O)n(Cc3cccs3)c2n1	2%	-9%
O=C(C[n+]1ccc2ccccc2c1)Nc1cc(C(F)(F)F)ccc1Cl	-2%	4%
Cc1ccc(C(=O)c2sc(Nc3ccccc3)c(S(=O)(=O)c3ccccc3)c2N)c(C)c1	-2%	7.9µM*
COc1cccc(CN2CC(O)=C(c3nc(-c4ccc(Cl)cc4)cs3)C2=N)c1	-10%	13µM*
Cc1cc(C)nc(SCC(=O)N/N=C\C(Br)=C\c2ccccc2)n1	-7%	6%
CCN(CC)Cc1c(O)ccc2c(C)c(CC(=O)OC)c(=O)oc12	25µM*	u
CC(=O)NC1CC(=O)N(c2ccc3c(c2)OCCO3)C1 (stereo not given)	0%	7%
